# Over roughly 25,000 sequences, “ln(normalized median fluorescence intensity)” has its median near 9.7; the highest 2% begin near 11. Only a selection was taken, and the highest values are over-represented in it overall.
# Test system: PfAP2-HC AP2 domain (GST-tagged)
# Assay: gcPBM binding intensity (ln(normalized median fluorescence intensity)); higher = stronger DNA binding
# Outline: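 Probes on an Agilent 4 × 180k array were primer-extended, double-stranded and 36 bp long, taken from intergenic genomic regions, with negative controls added. GST-tagged P. falciparum DNA-binding domains from E. coli, about 25 μg on average, were applied to the array for 1 h in 1× PBS containing 1% milk, 0.2 mg/ml BSA, 0.5% salmon testes DNA and 0.03% Triton X-100. Binding intensity, obtained after Alexa488 anti-GST antibody detection and a 488 nm scan, is the highest Masliner-normalised natural-log median intensity across replicate spots of either probe orientation.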
row,Sequence,gcPBM binding intensity (ln)
1,ATGTACCTATTTCATACACACACACCCACAAACAAA [CACACA_site8232],10.4
2,AAATTGTCAAAACACGCACACACATATACATAATAA [CACACA_site1743],10.9
3,TTTTTTTTAATTGTGATACGTATATTATTTAATGAT [CACACA_negctrl_site38],9.59
4,TTTCATTTCACAGACACACACACACCCTATATTTCC [CACACA_site3906],11.2
5,TTTATTTATTAATACACACACACACCCCCACAAAAT [CACACA_site240],11.4
6,ATAATTAACAAATACACACACACACCCCCACAAAAA [CACACA_site518],10.9
7,CATCATATAAATTCAAGTACAAGAAAAAGTAATATA [XGTACX_site2383],9.64
8,CACGCATACGGACACACACACACACCGATATATATA [CACACA_site4521],11
9,AAAAAAAAAAAAAACACACACACACCCATACAAAAT [CACACA_site1446],11.6
10,CCCTTAATATAAAGCACACATATATATAATATATAT [CACACA_site4439],9.79
11,TATATATATAAAAAAAGTACGTATTTAATAAAAATA [XGTACX_site4992],9.88
12,TTTTTTTGCATTTCATGTACATATATTGAGCTTAAA [XGTACX_site8485],9.6
13,AATATGTACAGACATACACACATATTTATATTTATA [CACACA_site6694],9.88
14,AAATATAAAAAATATACACACATATAAAATCTATAT [CACACA_site7406],9.91
15,TCTCATAGGAAACACACACACACACCCACATATATA [CACACA_site1738],11
16,TGGTAATACCCATACACACACACATACACATATATA [CACACA_site8877],10.3
17,ATTATGCACCAACACACACACACACCCCTAAAAAAT [CACACA_site2568],10.8
18,AACAATGTTGTACATACACACACACTAATAAAAAAT [CACACA_site8758],10.3
19,AACATTATAAGACACACACACACATATATAAATATA [CACACA_site6622],11.2
20,AAAAAAAACAGACACACACACATAAATATAAATAAA [CACACA_site6214],10.5
21,AAAAAACAAAAACACACGCACACAAAAAAAAAAAAA [CACACA_site802],10.2
22,TTTTGTTTATGTGTGCATTATATTATATTTTTTATT [TGCATGCA_negctrl_site146],10.1

row,Sequence,gcPBM binding intensity (ln)
1,AAAAATAAAAGGTGTGCACACAAAAATATATATATA [CACACA_site8507],10.5
2,TCATAGTATAAACACACACACACACCCATATATATA [CACACA_site8512],11
3,ATAATATATATTAATACACACACACCGATATATATA [CACACA_site9261],10.4
4,ATATTTATGTAATGTTTGATTTTTTTTTTATGTGTG [CACACA_negctrl_site1422],9.88
5,AAGAAAAAATGATGAATAGAGATCAAATCTATATAT [TGCATGCA_negctrl_site29],9.65
6,CTAGCAAATACATACACACACACACCGATACATATA [CACACA_site9164],10.7
7,ATAATTAACAAATACACACACACACCCAGACAAAAA [CACACA_site4445],10.8
8,AAAAAAAAAAAAAATACACACACACCGATATATATA [CACACA_site8142],10.6
9,TAAGAAATAAATAGTACACACATAGACACCCACCCA [CACACA_site8429],11.3
10,AACGAACACTATTACACACATACATACATATGTATG [CACACA_site1859],10.1
11,ACAAAACATATATTCTGTACATATATAATGGTGACT [XGTACX_site6796],9.77
12,ATATAGTATAATAAAAGTACATTTTGATTTTTTCTC [XGTACX_site1797],9.61
13,AGAAAAAAACAACATGCACACGCACCCACAAAAAAA [CACACA_site7908],10.4
14,ATGGGACAGATATATACACACATATAAATATAAATA [CACACA_site6684],10
15,TTAAAAAAAAAACACACACACATACACATATATATA [CACACA_site3299],11.1
16,ATTCATTCATATGTTACACACACACCCACCCATAAA [CACACA_site9066],10.1
17,GTAAAATTAAAAATAACACACAAAAAAAAAAAAAAA [CACACA_site800],9.85
18,TGGGAGCACAGACACACACACACACCCATATATATA [CACACA_site335],10.5
19,GTTGTTATATAAAATTGTACATAAAAAACAAAATAT [XGTACX_site5313],9.66
20,TAAATTAAAAAACACACACACAAAAAAAAAAAAAAA [CACACA_site2263],11.2
21,AAAATTAAAACCTACACACACATTTAAAAAAAAAAA [CACACA_site3068],10.1
22,AACTTTGAGACATAGTGTACTTACACAATCTTAATA [XGTACX_site3712],9.63
